The supplement of paper PMC9446081
± gives the standard deviation of the averaged measurements.

Legend:
Assay in all cases: relative enzymatic activity vs untreated control (fraction); higher = less inhibition
Conditions in all cases: 100 µM; incubation time: 2 h at 37 C
DNA gyrase = test system: DNA gyrase
Description: (§1)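 In vitro enzymatic inhibition assays (ProFoldin kits) for 12 purified essential E. coli enzymes or complexes, each treated with 218 active antibacterial compounds at 100 µM for 2 h at 37°C. Read-outs were fluorescence or absorbance (phosphate detection, dye binding), converted to activity via standard curves and expressed relative to untreated DMSO controls.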

DNA helicase = DNA helicase (UniProt P0ACB1)
Sequence of DNA helicase (P0ACB1 whole entry): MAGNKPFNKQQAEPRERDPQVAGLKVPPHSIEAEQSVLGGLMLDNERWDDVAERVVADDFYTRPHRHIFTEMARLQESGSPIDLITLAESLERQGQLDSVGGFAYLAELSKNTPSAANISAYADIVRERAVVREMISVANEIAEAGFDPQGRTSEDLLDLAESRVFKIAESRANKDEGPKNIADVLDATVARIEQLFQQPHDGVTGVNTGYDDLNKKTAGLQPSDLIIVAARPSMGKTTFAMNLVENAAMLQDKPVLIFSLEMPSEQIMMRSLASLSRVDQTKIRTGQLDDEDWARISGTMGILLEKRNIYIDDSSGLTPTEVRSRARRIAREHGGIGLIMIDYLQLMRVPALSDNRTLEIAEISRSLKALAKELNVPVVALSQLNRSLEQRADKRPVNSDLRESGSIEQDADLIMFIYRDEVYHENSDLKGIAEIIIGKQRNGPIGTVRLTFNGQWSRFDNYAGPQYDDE
Description: as §1

DNA ligase = DNA ligase (UniProt B1XA82)
Sequence of DNA ligase (B1XA82 whole entry): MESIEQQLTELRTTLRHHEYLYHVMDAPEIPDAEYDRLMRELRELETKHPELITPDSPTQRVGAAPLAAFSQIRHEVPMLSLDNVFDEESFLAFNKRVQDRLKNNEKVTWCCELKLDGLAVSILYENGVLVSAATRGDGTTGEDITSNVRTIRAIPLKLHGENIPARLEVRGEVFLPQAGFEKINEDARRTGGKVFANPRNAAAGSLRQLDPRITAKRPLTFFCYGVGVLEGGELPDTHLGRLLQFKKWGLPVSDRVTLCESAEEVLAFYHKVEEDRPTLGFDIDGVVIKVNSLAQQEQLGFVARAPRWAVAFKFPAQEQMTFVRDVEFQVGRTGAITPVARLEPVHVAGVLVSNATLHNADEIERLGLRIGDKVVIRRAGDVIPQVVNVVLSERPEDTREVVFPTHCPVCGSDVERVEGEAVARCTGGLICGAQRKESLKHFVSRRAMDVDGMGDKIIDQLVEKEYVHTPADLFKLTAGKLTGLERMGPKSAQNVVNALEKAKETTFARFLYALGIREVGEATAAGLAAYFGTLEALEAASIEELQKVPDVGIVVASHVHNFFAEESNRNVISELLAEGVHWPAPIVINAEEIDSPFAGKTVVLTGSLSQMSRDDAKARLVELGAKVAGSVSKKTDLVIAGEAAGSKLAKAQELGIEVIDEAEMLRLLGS
Description: as §1

DNA polymerase = DNA polymerase (UniProt P10443)
Sequence of DNA polymerase (P10443 whole entry): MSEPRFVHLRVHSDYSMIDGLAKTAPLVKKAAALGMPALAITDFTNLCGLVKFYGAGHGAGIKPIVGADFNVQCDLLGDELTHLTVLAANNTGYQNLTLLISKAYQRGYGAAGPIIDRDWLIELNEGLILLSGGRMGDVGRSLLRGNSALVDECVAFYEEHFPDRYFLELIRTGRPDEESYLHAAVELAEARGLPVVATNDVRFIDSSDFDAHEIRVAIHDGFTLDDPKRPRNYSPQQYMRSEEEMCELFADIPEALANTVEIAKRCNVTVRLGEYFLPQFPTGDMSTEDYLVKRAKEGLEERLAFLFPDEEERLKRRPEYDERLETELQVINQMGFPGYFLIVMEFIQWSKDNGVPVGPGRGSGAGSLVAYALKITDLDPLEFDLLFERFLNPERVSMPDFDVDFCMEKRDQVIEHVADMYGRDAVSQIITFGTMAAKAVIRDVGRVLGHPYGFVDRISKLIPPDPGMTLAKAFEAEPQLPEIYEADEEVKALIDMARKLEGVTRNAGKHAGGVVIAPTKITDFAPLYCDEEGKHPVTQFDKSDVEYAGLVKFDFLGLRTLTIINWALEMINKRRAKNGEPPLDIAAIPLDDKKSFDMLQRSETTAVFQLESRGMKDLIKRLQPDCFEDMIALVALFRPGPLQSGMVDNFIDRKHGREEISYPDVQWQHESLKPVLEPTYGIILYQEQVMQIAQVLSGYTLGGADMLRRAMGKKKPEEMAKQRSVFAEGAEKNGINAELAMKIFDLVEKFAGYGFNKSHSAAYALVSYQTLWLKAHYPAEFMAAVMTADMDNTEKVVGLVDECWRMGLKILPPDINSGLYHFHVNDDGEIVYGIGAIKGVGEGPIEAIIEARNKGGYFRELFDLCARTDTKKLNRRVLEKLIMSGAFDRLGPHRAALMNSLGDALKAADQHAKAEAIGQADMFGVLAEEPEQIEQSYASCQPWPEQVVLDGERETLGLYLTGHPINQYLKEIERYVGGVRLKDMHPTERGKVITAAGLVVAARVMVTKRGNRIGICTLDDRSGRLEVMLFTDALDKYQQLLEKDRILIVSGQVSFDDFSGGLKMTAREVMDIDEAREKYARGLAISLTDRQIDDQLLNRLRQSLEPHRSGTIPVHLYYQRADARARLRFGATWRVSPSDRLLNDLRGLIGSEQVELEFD
Description: as §1

DNA primase = DNA primase (UniProt P0ABS7)
Sequence of DNA primase (P0ABS7 whole entry): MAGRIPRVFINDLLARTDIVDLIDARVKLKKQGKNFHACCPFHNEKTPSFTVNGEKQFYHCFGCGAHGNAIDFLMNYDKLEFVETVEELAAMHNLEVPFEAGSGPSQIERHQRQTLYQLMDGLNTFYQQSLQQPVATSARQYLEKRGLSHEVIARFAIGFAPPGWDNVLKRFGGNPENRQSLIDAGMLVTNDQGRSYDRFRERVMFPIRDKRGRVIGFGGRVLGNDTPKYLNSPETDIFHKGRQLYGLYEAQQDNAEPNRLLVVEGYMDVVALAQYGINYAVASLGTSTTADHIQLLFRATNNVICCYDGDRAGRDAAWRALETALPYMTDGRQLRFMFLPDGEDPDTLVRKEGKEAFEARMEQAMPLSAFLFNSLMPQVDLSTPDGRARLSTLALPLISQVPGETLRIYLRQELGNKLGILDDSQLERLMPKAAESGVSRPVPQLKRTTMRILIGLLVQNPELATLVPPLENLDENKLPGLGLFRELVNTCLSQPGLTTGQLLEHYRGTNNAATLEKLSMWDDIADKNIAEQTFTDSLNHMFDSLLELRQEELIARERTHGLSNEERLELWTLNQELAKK
Description: as §1

GlmU = GlmU (UniProt A7ZTU1)
Sequence of GlmU (A7ZTU1 whole entry, looked up): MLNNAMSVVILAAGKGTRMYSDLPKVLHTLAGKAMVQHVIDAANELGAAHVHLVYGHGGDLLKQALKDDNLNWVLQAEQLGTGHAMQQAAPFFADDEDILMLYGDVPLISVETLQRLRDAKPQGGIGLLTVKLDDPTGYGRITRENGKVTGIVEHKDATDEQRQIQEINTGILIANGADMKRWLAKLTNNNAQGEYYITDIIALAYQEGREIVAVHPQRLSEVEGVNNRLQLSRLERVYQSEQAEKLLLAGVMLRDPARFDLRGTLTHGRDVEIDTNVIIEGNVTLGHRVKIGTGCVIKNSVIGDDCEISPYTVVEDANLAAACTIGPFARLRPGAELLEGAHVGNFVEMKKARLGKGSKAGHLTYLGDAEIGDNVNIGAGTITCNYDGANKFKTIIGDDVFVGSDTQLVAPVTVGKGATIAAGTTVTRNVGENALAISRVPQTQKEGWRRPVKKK
Description: as §1

Guanlyate kinase = Guanlyate kinase (UniProt Q0TBG1)
Sequence of Guanlyate kinase (Q0TBG1 whole entry): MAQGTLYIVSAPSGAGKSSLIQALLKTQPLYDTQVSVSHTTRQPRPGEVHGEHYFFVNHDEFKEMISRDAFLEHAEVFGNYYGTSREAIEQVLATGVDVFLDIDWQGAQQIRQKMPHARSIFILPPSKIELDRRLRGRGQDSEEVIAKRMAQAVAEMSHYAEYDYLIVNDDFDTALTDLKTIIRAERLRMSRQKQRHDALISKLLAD
Description: as §1

MurA = MurA (UniProt Q3YX52)
Sequence of MurA (Q3YX52 whole entry): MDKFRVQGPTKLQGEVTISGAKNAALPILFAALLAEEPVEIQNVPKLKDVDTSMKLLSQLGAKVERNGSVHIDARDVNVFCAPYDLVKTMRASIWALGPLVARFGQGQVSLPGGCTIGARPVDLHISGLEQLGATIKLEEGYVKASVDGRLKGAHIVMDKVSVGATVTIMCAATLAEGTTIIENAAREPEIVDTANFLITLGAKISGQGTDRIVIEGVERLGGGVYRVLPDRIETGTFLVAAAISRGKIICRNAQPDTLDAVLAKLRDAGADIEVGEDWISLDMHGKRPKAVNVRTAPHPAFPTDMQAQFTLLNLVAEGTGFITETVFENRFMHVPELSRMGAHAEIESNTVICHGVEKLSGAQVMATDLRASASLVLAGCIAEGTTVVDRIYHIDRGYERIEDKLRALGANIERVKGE
Description: as §1

MurD = target: T1, MurD (UniProt P14900)
T1 sequence (whole entry): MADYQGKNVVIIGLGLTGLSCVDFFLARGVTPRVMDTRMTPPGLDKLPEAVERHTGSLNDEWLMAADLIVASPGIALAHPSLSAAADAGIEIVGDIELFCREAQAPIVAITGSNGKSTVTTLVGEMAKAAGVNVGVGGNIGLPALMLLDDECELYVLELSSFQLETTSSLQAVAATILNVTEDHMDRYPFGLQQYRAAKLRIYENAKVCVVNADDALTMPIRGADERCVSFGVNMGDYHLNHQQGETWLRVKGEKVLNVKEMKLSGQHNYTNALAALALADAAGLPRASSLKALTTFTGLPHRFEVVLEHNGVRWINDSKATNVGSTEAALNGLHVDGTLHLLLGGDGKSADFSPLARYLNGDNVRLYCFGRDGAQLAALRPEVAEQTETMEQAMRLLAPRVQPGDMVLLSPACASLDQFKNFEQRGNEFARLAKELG
Description: as §1

MurF = target: T2, MurF (UniProt P11880)
T2 sequence (whole entry): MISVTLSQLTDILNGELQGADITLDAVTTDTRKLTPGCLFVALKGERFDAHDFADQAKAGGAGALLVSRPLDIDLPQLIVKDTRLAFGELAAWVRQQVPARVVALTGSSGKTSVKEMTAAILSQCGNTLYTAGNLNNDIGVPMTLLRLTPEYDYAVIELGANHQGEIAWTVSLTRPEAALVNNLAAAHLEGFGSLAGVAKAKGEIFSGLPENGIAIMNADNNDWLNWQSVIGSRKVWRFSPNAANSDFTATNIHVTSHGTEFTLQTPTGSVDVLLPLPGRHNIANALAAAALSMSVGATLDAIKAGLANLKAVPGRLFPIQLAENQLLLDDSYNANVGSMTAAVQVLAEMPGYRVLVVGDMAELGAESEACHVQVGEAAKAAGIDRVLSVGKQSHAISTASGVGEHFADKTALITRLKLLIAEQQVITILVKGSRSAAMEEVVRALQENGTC
Description: as §1

RNA polymerase = test system: RNA polymerase
Description: as §1

SMILES	relative enzymatic activity (DNA gyrase)	relative enzymatic activity (DNA helicase)	relative enzymatic activity (DNA ligase)	relative enzymatic activity (DNA polymerase)	relative enzymatic activity (DNA primase)	relative enzymatic activity (GlmU)	relative enzymatic activity (Guanlyate kinase)	relative enzymatic activity (MurA)	relative enzymatic activity (MurD)	relative enzymatic activity (MurF)	relative enzymatic activity (RNA polymerase)
C=CC1=C(C(=O)O)N2C(=O)[C@@H](NC(=O)/C(=N\O)c3csc(N)n3)[C@H]2SC1	0.489 ± 0.086	0.523 ± 0.095	0.92 ± 0.15	1.13 ± 0.24	0.774 ± 0.038	0.988 ± 0.07	0.885 ± 0.068	0.212 ± 0.095	0.619 ± 0.42	0.981 ± 0.22	0.894 ± 0.077
CON=C(C(=O)NC1C(=O)N2C(C(=O)[O-])=C(COC(N)=O)CSC12)c1ccco1.[Na+] (configuration not stated)	1.06 ± 0.11	0.47 ± 0.024	1.36 ± 0.18	1.12 ± 0.2	0.69 ± 0.18	1.12 ± 0.054	0.9 ± 0.019	0.117 ± 0.034	0.72 ± 0.49	1.02 ± 0.23	0.866 ± 0.088
Oc1c(Cl)cc(Cl)c2cccnc12	0.515 ± 0.28	0.476 ± 0.16	1.11 ± 0.24	1.11 ± 0.21	0.637 ± 0.12	1.21 ± 0.19	0.854 ± 0.039	0.88 ± 0.26	0.642 ± 0.46	0.98 ± 0.18	0.7619 ± 0.0022
CCCN1C[C@H](C)[C@@H](O)[C@](C)(O)[C@@H](CC)OC(=O)[C@H](C)[C@@H](O[C@H]2C[C@@](C)(OC)[C@@H](O)[C@H](C)O2)[C@H](C)[C@@H](O[C@@H]2O[C@H](C)C[C@H](N(C)C)[C@H]2O)[C@](C)(O)C[C@H]1C	0.764 ± 0.38	0.556 ± 0.17	0.802 ± 0.014	1.09 ± 0.11	0.868 ± 0.012	1.073 ± 0.0078	0.858 ± 0.12	0.761 ± 0.074	0.596 ± 0.42	0.968 ± 0.17	0.766 ± 0.12
C[C@H]1COc2c(C3(N)CC3)c(F)cc3c(=O)c(C(=O)O)cn1c23	0.0356 ± 0.05	0.447 ± 0.079	0.801 ± 0.074	0.5 ± 0.7	0.8435 ± 0.0058	0.995 ± 0.012	0.991 ± 0.021	0.619 ± 0.16	0.578 ± 0.38	0.946 ± 0.25	0.861 ± 0.087
CCCC[P+](CCCC)(CCCC)Cc1ccc(NC(=O)[C@@H](Cc2ccc3ccccc3c2)N=C(NC2CCCCC2)NC2CCCCC2)cc1	0.0368 ± 0.052	0.0252 ± 0.0031	0.897 ± 0.14	0.636 ± 0.1	0.576 ± 0.037	0.139 ± 0.0022	0.245 ± 0.019	0.0381 ± 0.0081	0.092 ± 0.023	0.108 ± 0.018	0.2596 ± 0.002
O=C(NC(CO)C(O)c1ccc([N+](=O)[O-])cc1)C(Cl)Cl (configuration not stated)	1.08 ± 0.086	0.453 ± 0.012	0.947 ± 0.19	1.34 ± 0.4	0.725 ± 0.2	0.972 ± 0.052	1.04 ± 0.047	0.8 ± 0.18	0.548 ± 0.34	0.96 ± 0.2	0.86 ± 0.028
C=CC1=C(C(=O)O)N2C(=O)[C@@H](NC(=O)/C(=N/O)c3csc(N)n3)[C@H]2SC1	0.0537 ± 0.076	0.371 ± 0.1	0.963 ± 0.1	1.16 ± 0.24	0.769 ± 0.027	1.004 ± 0.0086	0.947 ± 0.08	0.119 ± 0.015	0.599 ± 0.41	0.943 ± 0.22	0.785 ± 0.086
CC1(C)SC2C(N3C(=O)C(c4ccccc4)NC3(C)C)C(=O)N2C1C(=O)[O-].[K+] (configuration not stated)	1.14 ± 0.073	0.458 ± 0.13	1.67 ± 0.9	1.36 ± 0.37	0.776 ± 0.26	0.948 ± 0.043	1.13 ± 0.1	0.219 ± 0.028	0.563 ± 0.37	0.945 ± 0.14	0.90251 ± 0.00052
NCCCC[C@H](NC(=O)[C@@H](NC(=O)[C@H](Cc1c[nH]c2ccccc12)NC(=O)[C@H](CCCCN)NC(=O)[C@H](CCCCN)NC(=O)[C@H](Cc1c[nH]c2ccccc12)NC(=O)[C@H](Cc1c[nH]c2ccccc12)NC(=O)[C@H](CCCCN)NC(=O)[C@@H](N)CCCCN)C(c1ccccc1)c1ccccc1)C(N)=O	0.0308 ± 0.044	0.0869 ± 0.0012	1.12 ± 0.43	0.0842 ± 0.0071	0.299 ± 0.053	0.879 ± 0.061	0.355 ± 0.02	0.477 ± 0.43	0.568 ± 0.41	0.833 ± 0.18	0.0964 ± 0.032
COc1ccc(Cc2cnc(N)nc2N)cc1OC	0.752 ± 0.41	0.508 ± 0.059	1.55 ± 0.21	1.21 ± 0.22	0.74 ± 0.24	1.019 ± 0.0077	0.993 ± 0.039	0.74 ± 0.026	0.583 ± 0.39	0.946 ± 0.2	0.9567 ± 0.0054
COC1C=COC2(C)Oc3c(C)c(O)c4c(O)c(c5c(nc6cc(C)ccn65)c4c3C2=O)NC(=O)C(C)=CC=CC(C)C(O)C(C)C(O)C(C)C(OC(C)=O)C1C (configuration not stated)	0.733 ± 0.23	0.703 ± 0.32	1.12 ± 0.24	1.11 ± 0.24	0.8 ± 0.047	0.746 ± 0.032	0.583 ± 0.0086	0.423 ± 0.046	0.417 ± 0.28	0.788 ± 0.15	0.106 ± 0.0026
O=C1CN(N=Cc2ccc([N+](=O)[O-])o2)C(=O)N1	1.07 ± 0.045	0.467 ± 0.062	1.42 ± 0.59	1.32 ± 0.47	0.655 ± 0.11	0.964 ± 0.044	0.855 ± 0.027	0.649 ± 0.061	0.593 ± 0.41	0.96 ± 0.23	0.815 ± 0.028
Cc1cc(=O)c(C(=O)N[C@@H](C(=O)N[C@@H]2C(=O)N3C(C(=O)O)=C(CSc4nnnn4C)CS[C@H]23)c2ccc(O)cc2)c[nH]1	0.759 ± 0.035	0.278 ± 0.28	0.862 ± 0.016	1.08 ± 0.15	0.766 ± 0.023	0.919 ± 0.03	0.946 ± 0.015	0.116 ± 0.018	0.634 ± 0.44	0.92 ± 0.2	0.505 ± 0.5
CNC1C(O)C(NC)C2OC3(O)C(=O)CC(C)OC3OC2C1O.Cl.Cl (configuration not stated)	0.963 ± 0.22	0.484 ± 0.0079	1.07 ± 0.22	1.35 ± 0.45	0.693 ± 0.19	1.02 ± 0.015	0.421 ± 0.021	0.4888 ± 0.0032	0.533 ± 0.35	0.898 ± 0.16	0.871 ± 0.064
CC[C@H]1OC(=O)[C@H](C)[C@@H](O[C@H]2C[C@@](C)(OC)[C@@H](O)[C@H](C)O2)[C@H](C)[C@@H](O[C@@H]2O[C@H](C)C[C@H](N(C)C)[C@H]2O)[C@](C)(OC)C[C@@H](C)C(=O)[C@H](C)[C@@H](O)[C@]1(C)O	0.647 ± 0.56	0.732 ± 0.33	0.901 ± 0.15	1.15 ± 0.22	0.831 ± 0.025	1.03 ± 0.0049	0.97 ± 0.048	0.856 ± 0.12	0.58 ± 0.37	0.942 ± 0.24	0.862 ± 0.13
NC[C@H]1OB(O)c2c(OCCCO)cccc21	0.84 ± 0.32	0.308 ± 0.43	0.887 ± 0.13	1.08 ± 0.082	0.8235 ± 0.0023	0.922 ± 0.11	0.991 ± 0.1	0.709 ± 0.16	0.564 ± 0.35	1.17 ± 0.024	0.871 ± 0.073
